The source of these data is PubChem BioAssay AID686979 (National Center for Advancing Translational Sciences (NCATS), 2013).

The structures appear in SMILES notation. About 50,000 (12%) of roughly 420,000 compounds were called active. Another 26% or so got no clear call; they are omitted. What follows is part of a selection rich in actives, with near analogues and random picks from the rest. Unmarked numbers belong to inactive results. The call rests on the fitted dose curve; in most records, active means well fitted inhibition curve with a large enough effect; inconclusive means small, poorly fitted or top-dose-only effect; inactive means flat fitted curve, though single readings scatter.
On the % scale 0 is the no-effect control and ±100 the full control effect; potency means the concentration at half of the fitted maximal effect.

This assay can be described thus: qHTS for Inhibitors of human tyrosyl-DNA phosphodiesterase 1 (TDP1): qHTS in cells in presence of CPT. Further: nearly all actives have a fitted effect of over 55% in size. Particulars: chicken DT40 Tdp1-/-;hTDP1 cells + 20 nM CPT, ATP luminescence, 48 h; series mostly up to 46.2 µM; activity change, negative = growth inhibition: at the top concentration. The procedure, abridged:
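Chicken DT40 Tdp1-/- cells stably complemented with human TDP1 were seeded at 400 cells/well in medium containing 20 nM camptothecin, exposed to pin-transferred compounds, and grown at 37 °C for at least 48 hr. Viability was read as ATP luminescence.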
In the case of `O=C(CCCCn1c(=O)[nH]c2ccccc2c1=O)NCc1ccc2c(c1)OCO2`, the “activity change, negative = growth inhibition” value was -19.6%. Still for that read-out and setting: with `Cc1cc(/C=N/n2cnnc2)c(C)n1-c1cccc(C(=O)O)c1` the figure was -0.903%. As to `O=C(NC1CCCC1)c1ccc(Br)s1`, the “activity change, negative = growth inhibition” value was -20.1%. Turning to `Cn1c2ccccc2n2c(=O)c(=O)n(CC(=O)c3ccc(F)cc3)nc12`, the “activity change, negative = growth inhibition” value is -14.7%. Take `COc1cc(OC)cc(C(=O)NC(C(=O)N2CCC2)C(C)C)c1` (stereo not given): the “activity change, negative = growth inhibition” value was -15.4%. For `Cc1nnc2n1N=C(c1ccccc1)CS2`, the “activity change, negative = growth inhibition” value is 13.6%. For the molecule `COc1cc(/C=N/Nc2nc3ccccc3s2)ccc1O`, the Potency was 1.46 µM (active). With `Cc1cccc(NC(=O)Cc2ccc(Br)cc2)n1`, the “activity change, negative = growth inhibition” value is -9.2%.

Regarding `CCN(CC)CCNCC(=O)Nc1ccc(Oc2ccccc2)cc1`, the “activity change, negative = growth inhibition” value was -18.7%. In the case of `NC(=O)c1nnsc1-c1ccc(-c2snnc2C(N)=O)cc1`, the “activity change, negative = growth inhibition” value was 4.47%. As for `COc1cccc(NC(=O)c2cc(S(=O)(=O)N3CCc4ccccc43)cn2C)c1`, the “activity change, negative = growth inhibition” value is 1.38%. `Cc1ccccc1NC(=O)CSC1=NCCN1`: the “activity change, negative = growth inhibition” value was -29.2%. For `CC(=O)c1ccc(N2CCN(C(=O)CCNC(=O)Cn3ccc4ccccc4c3=O)CC2)cc1`, the “activity change, negative = growth inhibition” value was -22.6%. `C[C@@H](C(=O)N1CCNCC1)n1cc(CCC(=O)O)nn1`: the “activity change, negative = growth inhibition” value is -8.56%.

Consider `COc1ccc(NC(=O)CN2CCN(S(=O)(=O)c3ccc(F)cc3)CC2)cc1Cl`, for which the “activity change, negative = growth inhibition” value is -3.64%. As to `CCOC(=O)c1ccc(NC2Nc3cc(C)nn3S2)cc1` (stereo not given), the “activity change, negative = growth inhibition” value was -0.261%.

Regarding `CCn1c(C(C)NC(=O)c2ccc(C)cc2)n[nH]c1=S` (stereo not given), the “activity change, negative = growth inhibition” value is -6.68%. With `COc1ccccc1C(=O)NCCC(=O)N(C)Cc1cccnc1`, the “activity change, negative = growth inhibition” value is 0.238%. `C=CCC1(C(=O)N(C)Cc2ccccc2)CCN(C(=O)OC(C)(C)C)CC1`: the Potency was 14.6 µM (active). Regarding `Cn1cc(S(=O)(=O)N2CCN(c3ccc(F)cc3)CC2)c(=O)n(C)c1=O`, the “activity change, negative = growth inhibition” value is 1.72%. For `N#Cc1cccc(NC(=O)COC(=O)c2ccccc2C(=O)c2ccc(Cl)c([N+](=O)[O-])c2)c1`, the Potency is 20.6 µM (active). `Clc1ccc2nc(-c3ccccc3)nc(C(Cl)Cl)c2c1`: the Potency is 0.164 µM (active).

Take `CSc1ccc(CCNC(=O)c2cnn(-c3ccccc3)c2-n2cccc2)cc1`: the Potency was 18.4 µM (active). Turning to `CCN1N=C(c2ccccc2)CCC1=O`, the “activity change, negative = growth inhibition” value was 0.136%. Same read-out and setting: to `O=C(Nc1ccn(Cc2ccccc2)n1)c1cccc(F)c1` belongs 3.99%; to `Cc1c(NS(=O)(=O)c2cc(C(=O)NCCc3ccc(F)cc3)cc(Cl)c2Cl)c(=O)n(-c2ccccc2)n1C`, -26%.

For the molecule `C=CCC[C@@H](Cc1ccc(F)cc1)C(=O)O[C@H](CNC(=O)[C@H](CC=C)CC(=O)N(CCO)Cc1ccccc1)c1ccccc1`, the Potency was 18.4 µM (active).

As to `CCOc1ccc(N(CC)S(=O)(=O)N2CCCC(C(=O)NCc3ccc(SC)cc3)C2)cc1` (stereo not given), the Potency is 23.1 µM (active). Take `Cn1c(=O)c(Sc2ccc(Cl)cc2)c(O)c2ccccc21`: the “activity change, negative = growth inhibition” value is 5.09%. `COc1cccc(OCCCN2CCCCCC2)c1`: the “activity change, negative = growth inhibition” value is 7.79%.

Consider `CN(O)C(=S)c1ccccc1`, for which the Potency was 0.13 µM (active). Turning to `O=C(CN1CCN(c2ccccn2)CC1)Nc1ccc(Br)cc1`, the “activity change, negative = growth inhibition” value was -23.7%. For `Cc1noc(C)c1NC(=O)Nc1cccc2c1O[C@H](CN(C)C(=O)Nc1ccccc1)[C@@H](C)CN([C@H](C)CO)C2=O`, the “activity change, negative = growth inhibition” value was -1.98%. In the case of `O=C(NCCCN1CCOCC1)c1ccccc1NS(=O)(=O)c1ccc(F)cc1`, the “activity change, negative = growth inhibition” value was 18.5%.

`Nc1nnnn1/N=C/c1cc([N+](=O)[O-])ccc1O`: the “activity change, negative = growth inhibition” value was -1.04%. For the molecule `O=C(/C=C/c1ccccc1)Nc1nnc(SCC(=O)c2ccc3ccccc3c2)s1`, the “activity change, negative = growth inhibition” value was -27.6%. Turning to `COc1ccc(C)cc1-n1c(-c2ccc(C)cc2)cc2c1CC(C)(C)CC2=O`, the Potency was 8.2 µM (active). On to `O=C(CN1CCOC1=O)N1CCCC(Nc2ccc(F)c(F)c2)C1` (stereo not given), for which the “activity change, negative = growth inhibition” value was 5.44%. Consider `Nc1c(-c2cccc(Cl)c2)cnn1-c1cccc([N+](=O)[O-])c1`, for which the “activity change, negative = growth inhibition” value was -19.7%. In the case of `Cc1ccc(NS(=O)(=O)c2ccc(F)cc2)nc1`, the “activity change, negative = growth inhibition” value is -7.37%. Same read-out and setting: to `Cc1ccc(-n2ncc3c(=O)[nH]cnc32)c(C)c1` belongs 14.5%. For `CCN(C(=O)COC(=O)c1sccc1C)c1c(N)n(Cc2ccccc2)c(=O)[nH]c1=O`, the “activity change, negative = growth inhibition” value is -1.38%. The same measure, in the same setting: to `COc1ccc2oc(=O)cc(CN3CCOCC3)c2c1` belongs -16.2%; to `Cc1nnc(N/N=C/c2cccs2)[nH]c1=O`, -11.4%.

Consider `O=S1(=O)CC(N2CCN(CCO)CC2)CN1Cc1cn(Cc2ccc(Cl)cc2)nn1` (stereo not given), for which the “activity change, negative = growth inhibition” value is -27%. Take `C=CCn1c(SCC(=O)c2c(N)n(C)c(=O)n(C)c2=O)nc2sc(CC)cc2c1=O`: the “activity change, negative = growth inhibition” value was -8.2%. For the molecule `CCC1Oc2ccccc2N(CC(=O)NCCCN2CCN(CC)CC2)C1=O` (stereo not given), the “activity change, negative = growth inhibition” value is -2.74%. For the molecule `COc1ccc(C(CCNCc2ccccc2F)c2ccc(F)cc2)cc1` (stereo not given), the Potency is 16.4 µM (active). `COc1ccc(CNS(=O)(=O)c2ccc(-c3cnc(C4CC4)o3)cc2)cc1`: the Potency was 14.6 µM (active). Take `CCCC12CN3CC(CCC)(CN(C1)C3c1c[nH]c3ccc(OC)cc13)C2=O` (stereo not given): the Potency is 18.4 µM (active).
